From PubChem BioAssay come the findings set out here.

The term inhibition denotes the change of the read-out against control, counted positive when it falls.

The nature of test [1]: inhibitors of TNFa-induced NFkB p65 translocation, primary screen, imaging, HUVEC, MLSMR starter and 10KST1 sets (AID 438;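 active = inhibition above 20% together with a positive visual image hit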;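 note: compound added about 3h40 before a 20 min TNFalpha stimulation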;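 for inhibition: signal is the nuclear over cytoplasmic p65 intensity ratio per well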). As to conditions: HUVEC TNFa-induced p65 nuclear translocation; cell count: measured here: nuclei count (cytotoxicity indicator), at 2.08 µM; inhibition: at 2 µM, stronger effect = higher value, 0% TNFa-plus-vehicle, 100% no-TNFa wells.
Test [2] can be described thus: reduction of polyQ htt aggregates in cells – imaging, exon1htt(103Q)mCFP cells, high-content imaging, primary screen (AID 483;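 active = visual image review flags a hit and inhibition of aggregation exceeds 20%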;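 note: compound exposure lasted 3 days before fixation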;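 for nuclei count: percent of the per-plate median nuclei count of sample wells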). As to conditions: exon1htt(103Q)mCFP cell line, aggregate imaging, at 2 µM; inhibition of aggregation: stronger effect = higher value; nuclei count: measured here: cell count, toxicity.
Test [3] is described as follows: endothelial E-selectin expression blockers – imaging, HUVEC, immunofluorescence, MLSMR starter and 10KST1 sets, primary screen (AID 487).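 For inhibition: signal is fraction of cell area covered by stained E-selectin grains.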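 For nuclei count: 100% = median nuclei count of all wells on the same plate.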 The following applies: HUVEC TNFalpha-induced E-selectin immunofluorescence imaging, at 2 µM; inhibition: stronger effect = higher value; nuclei count: measured here: cell number, toxicity.
Test [4] can be described thus: Primary imaging screen for DUSP6 inhibitors that restore phospho-Erk in transfected HeLa cells, chemical complementation (AID 609;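 active = compounds giving at least 50% inhibition in the cell-based MKP-3 phosphatase rescue imaging test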;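 for inhibition: phospho-Erk level distribution per well compared with pooled transfected vehicle control wells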). The following applies: HeLa MKP-3 transfected, phospho-Erk imaging KS statistic, at 10 µM, cells stimulated with TPA for 15 min.
For test [5], the target named is Dual specificity protein phosphatase 6 (Homo sapiens) (UniProt Q16828). Described as above. As to conditions: HeLa MKP-3 transfected, phospho-Erk imaging KS statistic; at 10 µM; stronger effect = higher value; cells stimulated with TPA for 15 min.
Test [6] deals with Voltage-gated potassium channel subunit beta-2 (Rattus norvegicus) (UniProt P62483). In words: inhibitors of rat Kvbeta2 reductase activity – biochemical, NADPH fluorescence, primary screen (AID 622;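 active = fluorescence slope higher than the sample average by over 3 SD, cut at about -0.22 in these data, passing the limit was not always enough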;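 note: slope of raw intensity against log time taken from 70 to 1610 s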). The following applies: recombinant KvBeta, 4-cyanobenzaldehyde reduction, at 10 µM, stronger effect = higher value.
Test [7] shares this target. In words: enhancers of rat Kvbeta2 NADPH turnover – biochemical, NADPH fluorescence, primary screen (AID 623;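 active = NADPH fluorescence slope more negative than the mean of all samples by about 3 SD, 99.7% confidence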;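 note: fluorescence intensity change per second fitted from 20 to 320 s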). The following applies: Recombinant KvBeta, NADPH fluorescence decrease slope, 10 min; at 10 µM; stronger effect = lower value.
For test [8], the target named is Alpha-2C adrenergic receptor (Homo sapiens) (UniProt P18825). In words: compounds altering alpha2C-coupled GIRK flux – cell-based, HEK293 alpha2C/GIRK1/2, thallium flux, primary screen (AID 624;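 active = fluorescence slope after compound addition differing from the mean of all screened samples at 99.7% confidence, in either direction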;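 note: slope of fluorescence ratio to pre-addition baseline per second over 15 to 24 s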). The following applies: thallium flux BTC fluorescence, at 10 µM, actives lie on both sides.
The nature of test [9]: inhibitors of larval lipid processing in zebrafish, primary screen, whole organism, PED6 fluorescence, gall bladder and intestine (AID 686;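 active = a full or partial loss of lipid-probe fluorescence in the fish gall bladder, intestine or both, judged by eye; inactive = no fluorescence loss, or compound toxic to the fish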;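 note: larvae 5 to 7 days old with five fish per well; signal comes from phospholipase A2 cleavage of quenched PED6 carried via bile; overnight exposure to compound and PED6 before scoring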). The following applies: Zebrafish larvae PED6 lipid processing, fluorescence scoring; screened at 20 µM (by protocol).
Test [10] can be described thus: loss of swimming-algae plug formation – whole organism, Chlamydomonas reinhardtii, WT vs cilia-less mutant, absorbance, 96-well, primary screen (AID 463189;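 active = inhibition at or above 50% relative to wild type and mutant plate controls; inactive = inhibition below 50%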;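 note: 0% = wild type cc124 cells in DMSO and 100% = ciliumless bld1 mutant cells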). The following applies: Chlamydomonas reinhardtii gravitaxis, OD600 absorbance, 2 days; at 10 µM; stronger effect = higher value.
The nature of test [11]: blockers of RIG-like receptor reporter activation – cell-based, Sendai virus stimulus, luciferase, 10K MLSCN set, TLR/RLR signaling modifier project, primary screen (AID 602276;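 active = inhibition at or above 50% at 10 µM; inactive = inhibition below 50%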;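 note: firefly luciferase from ISG56 promoter only with Renilla not read in this screen; 0% = Sendai virus plus DMSO and 100% = medium plus DMSO without virus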). The following applies: HEK293 RL24 IRF3 luciferase reporter, at 10 µM, stronger effect = higher value. In general terms: Reporter assays use an easily measured gene product as a stand-in for the process of interest.

A short description of test [12]: TLR3 IRF3 reporter activation blockers – cell-based, poly I:C stimulus, luciferase, 10K MLSCN set, primary screen (AID 602277;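 active = inhibition of the reporter signal at or above 50%; inactive = inhibition below 50%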). The following applies: HEK293-TLR3 RL24 IRF3 luciferase reporter, at 10 µM, stronger effect = higher value.
Setting [13] is: measured here: cell density z-score.
Where [14] appears, read: measured here: nuclear c-Myc green intensity z-score.
The mark [15] stands for this setting: measured here: nuclear pErk red intensity z-score, stronger effect = higher value.

The source made the active and inactive calls.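 Rule for the calls, unless noted: active = visually confirmed hit in the image check and inhibition above 20%; inconclusive = visually confirmed hit but inhibition not above 20%; inactive = no visual hit in the image check.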

Sequence of Alpha-2C adrenergic receptor (Homo sapiens) (P18825 whole entry, looked up): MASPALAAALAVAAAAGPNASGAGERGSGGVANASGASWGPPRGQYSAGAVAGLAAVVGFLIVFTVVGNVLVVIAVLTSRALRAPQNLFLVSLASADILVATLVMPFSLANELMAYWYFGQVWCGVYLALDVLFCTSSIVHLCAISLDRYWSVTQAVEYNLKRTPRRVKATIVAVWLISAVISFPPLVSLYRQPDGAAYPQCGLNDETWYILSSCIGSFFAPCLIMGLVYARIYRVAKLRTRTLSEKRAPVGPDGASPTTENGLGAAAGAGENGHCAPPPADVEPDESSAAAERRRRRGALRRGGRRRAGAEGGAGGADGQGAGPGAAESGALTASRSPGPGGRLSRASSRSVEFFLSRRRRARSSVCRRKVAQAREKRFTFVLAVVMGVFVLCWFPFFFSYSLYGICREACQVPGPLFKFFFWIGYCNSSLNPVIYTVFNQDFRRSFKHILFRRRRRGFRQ
Sequence of Voltage-gated potassium channel subunit beta-2 (Rattus norvegicus) (P62483 whole entry, looked up): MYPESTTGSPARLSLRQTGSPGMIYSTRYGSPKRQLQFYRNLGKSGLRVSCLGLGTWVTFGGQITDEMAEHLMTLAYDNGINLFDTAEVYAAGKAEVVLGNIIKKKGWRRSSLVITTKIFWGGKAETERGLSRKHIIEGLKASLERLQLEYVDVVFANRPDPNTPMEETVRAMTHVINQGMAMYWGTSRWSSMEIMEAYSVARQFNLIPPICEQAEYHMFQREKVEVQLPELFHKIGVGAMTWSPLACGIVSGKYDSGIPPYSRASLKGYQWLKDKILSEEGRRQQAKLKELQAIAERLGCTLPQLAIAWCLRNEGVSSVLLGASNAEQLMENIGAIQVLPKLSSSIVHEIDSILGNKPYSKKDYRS
Sequence of Dual specificity protein phosphatase 6 (Homo sapiens) (Q16828 whole entry, looked up): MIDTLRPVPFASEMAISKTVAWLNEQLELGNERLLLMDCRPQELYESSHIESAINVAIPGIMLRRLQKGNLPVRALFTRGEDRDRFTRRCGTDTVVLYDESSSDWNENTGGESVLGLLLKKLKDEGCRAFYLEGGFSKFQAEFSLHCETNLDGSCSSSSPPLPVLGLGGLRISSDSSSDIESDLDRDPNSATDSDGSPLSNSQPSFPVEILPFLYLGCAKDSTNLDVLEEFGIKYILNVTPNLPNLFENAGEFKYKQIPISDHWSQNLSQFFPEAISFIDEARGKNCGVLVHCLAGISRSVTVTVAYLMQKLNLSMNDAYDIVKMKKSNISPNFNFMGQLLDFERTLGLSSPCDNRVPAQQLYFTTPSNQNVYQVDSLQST

On to `O=C1CC(c2ccccc2)NC(=O)N1` (stereo not given), for which the cell count in [1] worked out at 692. For the same compound, the inhibition in [1] was -11.2% (inactive); in test [3] it was 23% (inactive); in test [5], 9.39% (inactive); in test [10] it was -8.12% (inactive); in [11], 11% (inactive); in [12], 23.5% (inactive). The inhibition of aggregation in [2] is 15.5% (inactive). Moreover, the nuclei count stood at 100% in test [2] and 127% in test [3]. In addition, the z-score is -1.04 in test [4] (setting [13]), -0.999 in test [4] (setting [14]) and 0.572 in test [4] (setting [15]). Moreover, in test [6], the fluorescence slope was -0.454 (inactive). The NADPH fluorescence slope in test [7] was -0.000279 (inactive). Moreover, in test [8], the slope is 0.0044 (inactive). Besides, in [9], the result was inactive.
For the compound `CCCCCC(=O)N1CC2(C)CN(C(=O)CCCCC)CC(C)(C1)C2=O`, the cell count in test [1] is 482. Besides, the inhibition in [1] was 3.2% (inactive); in [3], -94.9% (inactive); in test [5], 7.42% (inactive); in [10] it was 24% (inactive); in [11], 6.58% (inactive); in [12] it was 21.5% (inactive). Further, in [2], the inhibition of aggregation is -8.1% (inactive). In addition, the nuclei count came to 97.5% in test [2] and 101% in [3]. Besides, the values for the z-score in [4] (setting [13]), in test [4] (setting [14]) and in test [4] (setting [15]) were 0.798, 0.672 and 0.65, respectively. Moreover, the fluorescence slope in test [6] was -0.352 (inactive). Also, in [7], the NADPH fluorescence slope was -4.5e-05 (inactive). Moreover, in test [8], the slope is 0.00564 (inactive). Further, the compound was called inactive in [9].
As to `O=C(O)c1ccccc1S`, the cell count in test [1] was 650. In addition, the inhibition in test [1] is -5% (inactive); in test [3] it was -76.8% (inactive); in test [5], 21.2% (inactive); in test [10], -11% (inactive); in test [11], 6.85% (inactive); in test [12], 19% (inactive). The inhibition of aggregation in test [2] is 6.8% (inactive). Also, the nuclei count in test [2] was determined as 96.1%; in test [3], 126%. Further, the z-score is 1.28 in test [4] (setting [13]), 1.34 in test [4] (setting [14]) and -0.494 in [4] (setting [15]). Moreover, in test [6], the fluorescence slope is -0.435 (inactive). In [7], the NADPH fluorescence slope is -8.2e-05 (inactive). In addition, the slope in test [8] was 0.00404 (inactive). The compound was classed as inactive in test [9].
With `CO[C@H]1C[C@@H]2CC[C@@H](C)[C@@](O)(O2)C(=O)C(=O)N2CCCC[C@H]2C(=O)O[C@H]([C@H](C)C[C@@H]2CC[C@@H](O)[C@H](OC)C2)CC(=O)[C@H](C)C=C(C)[C@@H](O)[C@@H](OC)C(=O)[C@H](C)C[C@H](C)C=CC=CC=C1C`, in [1], the cell count was determined as 629. For the same compound, the inhibition in [1] was -23.5% (inactive); in test [3], -63% (inactive); in test [5], 19.2% (inactive); in test [10], 44.3% (inactive); in test [11] it was 21.8% (inactive); in test [12], 43.8% (inactive). In addition, the inhibition of aggregation in test [2] was 3.4% (inactive). For the same compound, the nuclei count in test [2] turned out to be 97%; in [3] it was 106%. Moreover, the z-score in test [4] (setting [13]) came out at 0.947; in [4] (setting [14]) it was 0.453; in test [4] (setting [15]), 0.871. For the same compound, the fluorescence slope in test [6] is -0.462 (inactive). In addition, the NADPH fluorescence slope in test [7] is -3.4e-05 (inactive). Further, the slope in test [8] is 0.00536 (inactive). For the same compound, in [9], the compound was called inactive.
As to `CC(O)Cn1cnc2c1c(=O)n(C)c(=O)n2C` (stereo not given), the cell count in test [1] amounted to 541. Also, the inhibition in test [1] was -7% (inactive); in test [3] it was -13.1% (inactive); in test [5], 15.3% (inactive); in test [10], 23.2% (inactive); in test [11], 12% (inactive); in test [12], 29.4% (inactive). Moreover, the inhibition of aggregation in test [2] was 11.8% (inactive). Also, the results for the nuclei count in test [2] and in test [3] were 99.1% and 128%, respectively. Also, the z-score is 1.09 in test [4] (setting [13]), -0.569 in test [4] (setting [14]) and -0.416 in test [4] (setting [15]). In addition, in test [6], the fluorescence slope was -0.45 (inactive). Besides, in test [7], the NADPH fluorescence slope is -7.7e-05 (inactive). Also, the slope in test [8] was 0.00504 (inactive). In [9], the compound was classed as inactive.
